The results in this text go back to the supplement of paper PMC10723795.

Each structure is given as a SMILES string. ± gives the standard deviation of the averaged measurements.

One assay has as its system DLD1. The assay is described as follows: nucleolar normality score relative to DMSO (fraction of DMSO control); RPE1 is a non-cancer human cell line; higher = more normal nucleoli (less nucleolar stress). The procedure: (§1)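 Selected screen hits were validated in hTERT lines (BJ5TA, CHON-002, RPE1) and cancer lines (DLD1, HCT116). Cells were immunostained for nucleolin and UBF and the nucleolar normality score was measured per field of view, with 4 fields per drug. Scores are normalized to each cell line's own DMSO control. Dose and time are not stated for this panel.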

For the next assay, the system named is HCT116. The assay is described as above. As for the experimental part: as §1

`CC[C@@]1(O)C(=O)OCc2c1cc1n(c2=O)Cc2cc3ccccc3nc2-1` [Camptothecin]: the nucleolar normality score with DLD1 amounted to 0.402 ± 0.049; in the assay with HCT116 it was 0.407 ± 0.015.
